The values that follow come from PubChem BioAssay AID463173 (ICCB-Longwood Screening Facility, Harvard Medical School, 2010).

Out of some 52,000 compounds screened, about 4,300 (8.3%) were called active. Shown is part of a subset that was picked to be rich in actives. Values without a mark were called inactive. Rule as the data show it: active = survival mostly below about 52% (no sharp cut-off); inactive = mostly above about 56%.

The assay deals with DeltatarO mutant. The experiment in a line: growth inhibition of S. aureus wild type versus tarO mutant, primary screen, teichoic acid synthesis inhibitors, RN4220, OD600 (AID 463173). To be noted: OD600, 18 h, stronger effect = lower value, screened at 18.75 µg/mL (by protocol).
As for `COC(=O)c1cc2sccc2n1CC(=O)Nc1ccc(OC)c(OC)c1`, the survival was 86%.
Regarding `CCN1CCOC(=O)C1CC(=O)Nc1cc(Cl)ccc1OC` (configuration not stated), the survival is 50%.
Then `O=C(Nc1nnc(S(=O)(=O)N2CCOCC2)s1)c1ccccc1Cl`, with 79%.
As for `CCOC(=O)c1ccccc1NC(=O)c1sc2nc3n(c(=O)c2c1C)CCCC3`, the survival was 103%.
Then `Cc1ccc(NC(=O)CCCn2c(=O)c3cccn3c3cccnc32)cc1C`, with 79%; and `CCS(=O)(=O)c1ncc(Cl)c(C(=O)N2CCN(c3cccc(Cl)c3)CC2)n1`, with 8% (active).
Under `CCc1ccccc1NC(=O)Cn1c(=O)ccc2cc(S(=O)(=O)N3CCC(C)CC3)ccc21` stands 92%.
Then `Oc1ccc(-c2nc3ccc(Cl)cn3c2Nc2ccc(Cl)cc2)cc1`, with 16% (active).
Take `CC(=O)c1cccc(NC(=O)Cn2c(-c3cncs3)nc3ccccc32)c1`: the survival was 67%.
For `COc1cc(CN(C(=O)c2ccc(Cl)cc2)C2CCS(=O)(=O)C2)cc(OC)c1OC` (configuration not stated), the survival was 69%.
Under `COc1ccc2c(c1)c1c(c(=O)n(Cc3ccccc3)c(=O)n1CC(=O)NCc1ccccc1Cl)n2C` stands 72%; under `COc1ccc(-n2nnnc2C2CCN(S(=O)(=O)c3ccc(C)cc3)CC2)cc1`, 99%.
As to `CCCCN(C)C(=O)CSc1c2c(nc3ccc(Cl)cc13)CCCC2`, the survival is -2% (active).
Under `CCOCCCNC(=O)c1ccc2c(c1)NC(=O)C(CS(=O)(=O)Cc1ccc(F)cc1Cl)N2` (configuration not stated) stands 88%.
Then `COc1ccc(NC(=O)CCCSc2nc(-c3ccco3)cc(C(F)(F)F)n2)cc1`, with 55%; and `N#CC(C#N)=Cc1ccc(-c2cccc(C(F)(F)F)c2)o1`, with 114%.
Under `COc1cc(C2CC(=O)N(Cc3ccc(F)cc3)c3ccccc3S2)cc(OC)c1OC` (configuration not stated) stands 75%; under `COc1ccc2oc(=O)cc(CN3CCN(c4ccc(F)cc4)CC3)c2c1`, 61%.
Regarding `O=C(CCSCCc1ccccn1)Nc1ccc(Cl)cc1`, the survival is 47% (active).
Under `CCCN(CCC)CC(O)Cn1cc(/C=C/C(=O)c2ccc(C)cc2)c2ccccc21` (configuration not stated) stands -2% (active); under `COc1ccc(-c2noc(CNS(=O)(=O)c3ccc(Br)cc3)n2)cc1OC`, 70%.
Under `CCN1C(C(=O)c2ccccc2)=C(OC(=O)COc2ccc(OC)cc2)c2ccccc2S1(=O)=O` stands 60%; under `CCC(Sc1nc2cc(OC)c(OC)cc2c2nc(-c3ccccc3)nn12)C(=O)Nc1cccc(C)c1` (configuration not stated), 80%; under `Cc1cc(Cl)ccc1NC(=O)Cn1nnc2sc(-c3ccccc3)cc2c1=O`, 106%.
Take `CCOC(=O)c1c(NC(=O)CCCOc2ccc(C)cc2)sc2c1CCC(C)C2` (configuration not stated): the survival was 10% (active).
Then `CCCCNC(=O)c1ccc2c(=O)n(-c3ccccc3)c(=O)[nH]c2c1`, with 80%.
Under `COc1ccc(C)cc1NC(=O)C(Cc1ccccc1)NS(=O)(=O)c1ccc(Br)s1` (configuration not stated) stands 131%.
